Results on 31 molecules are retold here after PubChem BioAssay (NCI).

About 79,000 compounds went through this panel and 15% of them were active in at least one assay; those are over-represented in the sample as a whole. Active and inactive are the calls of the source. No stated cut-off is given here; in the data, active means growth inhibition above about 70%; inactive means the rest.

A short description of this assay: NCI Yeast Anticancer Drug Screen. Data for the wt2 strain (AID 169).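 Further: 0% = growth of vehicle-treated yeast cultures.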 Conditions: S. cerevisiae wt2 strain growth inhibition; at 33.0 µM; hits give high values. The gist of the method: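 Steps: yeast strain treated with compound; growth recorded; inhibition calculated relative to cultures given vehicle alone.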
Turning to `C/C(=N\NC(=S)SCc1ccccc1)c1ccccn1`, the growth inhibition is 95% (active).
Under `CC[C@@]1(O)C(=O)OCc2c1cc1n(c2=O)Cc2cc3c(N)cccc3nc2-1` stands -3% (inactive); under `CC(=O)OCCOCNC(=S)N/N=C(\C)c1cnccn1`, 25% (inactive); under `COc1ccc(C2c3cc4c(cc3OC(C)(O)C2C)OCO4)c(OC)c1` (stereo unspecified), 1% (inactive).
To `COc1ccc(Br)c(C(=O)Sc2nnnn2-c2cccc(Cl)c2)c1` belongs -8% (inactive).
Under `O=C(NNc1ccnc2cc(Cl)ccc12)/C(=C\c1ccccc1Cl)NC(=O)c1ccccc1` stands 38% (inactive).
For `CSC(=S)Nc1cccc(C)n1`, the growth inhibition was -10% (inactive).
Under `O=C(/C=C\c1ccc(Cl)cc1Cl)c1cccs1` stands 4% (inactive); under `COc1ccc(-c2cn(-c3ccc(I)cc3)c3ncnc(N)c23)cc1`, -8% (inactive).
As to `CN(C)c1ccc(C(C#N)=C(C#N)C#N)cc1`, the growth inhibition was 0% (inactive).
For the molecule `COc1cc(/C=C2\CCc3ccccc3C2=O)cc(OC)c1OC`, the growth inhibition was 13% (inactive).
As to `CC(C)/C(Cl)=N\OC(=O)Nc1cccc(Cl)c1`, the growth inhibition is -4% (inactive).
`CC1(C)[C@@H]2CC[C@]1(C)[C@H](OC(=O)CSC#N)C2`: the growth inhibition was 89% (active).
To `NNC(=O)CCc1ccc2ccc3ccccc3c2c1` belongs 6% (inactive).
With `C=CC(C)(O)CCC1C(=C)C(O)CC2C(C)(C)CCCC12C` (stereo unspecified), the growth inhibition is 28% (inactive).
To `S=C(Nc1ccc(Cl)c(Cl)c1)SCc1ccc2c(c1)OCO2` belongs 100% (active); to `COc1cc(C2C3=C(COC3=O)Oc3cc4c(cc32)OCO4)ccc1O` (stereo unspecified), -1% (inactive); to `S=C(Nc1ccc(Cl)cc1)SC1CCCCC1`, 99% (active).
To `Nc1nc(-c2cccnc2)cc(-c2cc(-c3cccnc3)nc(N)n2)n1` belongs -1% (inactive); to `COC1=CC(=O)C2C(C1=O)C(c1ccc(Cl)cc1)[C@@H]2C` (stereo partly specified), 98% (active).
For `O=[N+]([O-])c1cc(CCl)ccc1CCl`, the growth inhibition was 96% (active).
`COc1ccc(/C=C2\SC(=S)N(/C=C/c3nc4ccccc4[nH]c3=O)C2=O)cc1OC`: the growth inhibition is 80% (active).
For `CCCN(CCC)CC(O)c1cc(-c2ccc(Cl)cc2)nc2c(C)c(Cl)ccc12` (stereo unspecified), the growth inhibition was 97% (active).
To `O=C(Nc1ccccc1)OCCc1ccc(Cl)c(Cl)c1` belongs 24% (inactive); to `CC(O)C(O)C(O)C(/C=N\Nc1ccccc1)=N/Nc1ccccc1` (stereo unspecified), 38% (inactive).
Regarding `C#CCCCc1ccccc1`, the growth inhibition is -31% (inactive).
Consider `CC(=O)Cc1ccc[cH-]1.[Fe+2].c1cc[cH-]c1`, for which the growth inhibition was 17% (inactive).
As for `Cc1cc(I)ccc1N`, the growth inhibition was 88% (active).
Under `CC(C)(CN1CCCCC1)C(=O)CC(SCCS(=O)(=O)O)c1ccc(Br)cc1` (stereo unspecified) stands 24% (inactive).
With `C[Si](C)(C)CNC(=O)OCc1ccccc1`, the growth inhibition was 0% (inactive).
Under `CC(C(=O)N1C(=O)N(C(=O)[C@H](C)C(O)c2ccccc2)[C@H](c2ccccc2)[C@H]1c1ccccc1)[C@@H](O)c1ccccc1` (stereo partly specified) stands 41% (inactive).
